Laboratory results: the supplement of paper PMC6555819

Tests used:
Assay in all cases: PBM binding z-score (relative to random genomic background probes); higher = stronger binding; sequences stand for … in GC…GCGATTGACAGCGTAGAATGAAGG
[1] = system: FXR:RXRa (NR concentration 270 nM, RXRa partner concentration 90 nM)
Outline: (§1)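 The probes on custom Agilent 4×180K protein-binding microarrays were double-stranded, with 34-nt variable regions bearing direct-repeat seeds, single-nucleotide variants, half-site ablations and random human genomic background sequences. Incubation lasted 1 h with ligand-free nuclear receptor dimers in PBS pH 7.4, 2% milk, 0.02% Triton X-100, 1 mM DTT, 0.2 mg/mL BSA and 0.4 mg/ml salmon testes DNA. Antibodies against each partner (one per run) detected bound dimers, and fluorescence scans were regression-normalized. Binding z-scores take the random background probes as reference.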

[2] = system: LXRa:RXRa (NR concentration 270 nM, RXRa partner concentration 90 nM)
Outline: as §1

[3] = system: LXRa homodimer (NR concentration 270 nM)
Outline: as §1

[4] = system: LXRb:RXRa (NR concentration 270 nM, RXRa partner concentration 90 nM)
Outline: as §1

[5] = system: LXRb homodimer (NR concentration 270 nM)
Outline: as §1

[6] = system: PPARa:RXRa (NR concentration 270 nM, RXRa partner concentration 90 nM)
Outline: as §1

[7] = system: PPARg:RXRa (NR concentration 180 nM, RXRa partner concentration 90 nM)
Outline: as §1

[8] = system: PPARg:RXRa 270nM:90nM, anti-RXR (NR concentration 270 nM, RXRa partner concentration 90 nM)
Outline: as §1

[9] = system: PPARg:RXRa 30nM:10nM, anti-RXR (NR concentration 30 nM, RXRa partner concentration 10 nM)
Outline: as §1

[10] = system: PPARg:RXRa 90nM:30nM, anti-RXR (NR concentration 90 nM, RXRa partner concentration 30 nM)
Outline: as §1

[11] = system: PPARg:RXRa DBDmut IVT, anti-RXR (DBD mutation: RXRa K156A/R161A, NR concentration 270 nM, RXRa partner concentration 90 nM)
Outline: as §1

[12] = system: PPARg:RXRa IVT, anti-PPARg (NR concentration 270 nM, RXRa partner concentration 90 nM)
Outline: as §1

[13] = system: PPARg DBDmut:RXRa IVT, anti-PPARg (DBD mutation: PPARg1 K132A/R137A, NR concentration 270 nM, RXRa partner concentration 90 nM)
Outline: as §1

[14] = system: PPARg DBDmut IVT, anti-PPARg (DBD mutation: PPARg1 K132A/R137A, NR concentration 270 nM)
Outline: as §1

[15] = system: PPARg homodimer (NR concentration 180 nM)
Outline: as §1

[16] = system: PXR:RXRa (NR concentration 270 nM, RXRa partner concentration 90 nM)
Outline: as §1

[17] = system: PXR homodimer (NR concentration 270 nM)
Outline: as §1

[18] = system: RARa:RXR (NR concentration 270 nM, RXRa partner concentration 90 nM)
Outline: as §1

[19] = system: RARa homodimer (NR concentration 270 nM)
Outline: as §1

[20] = system: RARb:RXRa (NR concentration 270 nM, RXRa partner concentration 90 nM)
Outline: as §1

Sequence | PBM binding z-score [1] | PBM binding z-score [2] | PBM binding z-score [3] | PBM binding z-score [4] | PBM binding z-score [5] | PBM binding z-score [6] | PBM binding z-score [7] | PBM binding z-score [8] | PBM binding z-score [9] | PBM binding z-score [10] | PBM binding z-score [11] | PBM binding z-score [12] | PBM binding z-score [13] | PBM binding z-score [14] | PBM binding z-score [15] | PBM binding z-score [16] | PBM binding z-score [17] | PBM binding z-score [18] | PBM binding z-score [19] | PBM binding z-score [20]
CGAACGAGGGCTTGAGTTGATAGCAAATGCCGAT | -0.357 | -0.589 | -0.512 | -0.688 | -0.924 | -0.425 | 0.25 | -0.478 | -0.548 | -0.639 | 0.359 | -0.447 | -0.831 | -1.02 | -0.915 | -0.245 | -0.409 | -0.285 | -0.522 | -0.252
TCAGAGAGGTGAAGGTAACTCAGGTACGCAGTCG | 1.22 | 2.12 | -0.198 | 0.909 | -0.432 | 2.27 | 1.23 | 2.64 | 3.84 | 3.09 | 3.17 | 2.38 | 0.0231 | -0.235 | 0.67 | 0.893 | -0.409 | 1.49 | -0.115 | 2.07
GCTATTAGTTGAAAGGGCAACGGAATGATTCTCG | 0.364 | 0.524 | 0.225 | 0.73 | -0.171 | 2.5 | 2.45 | 4.33 | 2.24 | 4.02 | 0.701 | 0.992 | 1.04 | 0.361 | 0.8 | 0.606 | 0.255 | 1.19 | 0.995 | 1.93
TTACCAAGGTGAGCTGAGGTCGGTGATCCAACTC | 0.603 | 0.222 | -0.197 | 0.0956 | -1.13 | 1.07 | 0.209 | 0.517 | -0.0845 | 0.37 | 0.759 | 1.6 | -0.343 | -0.369 | -0.703 | 2.47 | -0.308 | 1.19 | -0.395 | 1.52
TAGCCTAGGTCATTGAGGGGCCAGTATAGAAAGC | 4.54 | 3.48 | 0.272 | 2.84 | 1.08 | 3.67 | 2.08 | 2.48 | 0.353 | 1.49 | 1.9 | 2.84 | 0.198 | 0.125 | 2.84 | 2.36 | -0.0238 | 3.39 | -0.506 | 3.93
AGAACGAGGGCAATTAGTTGATAGCACGGGTGGC | 0.559 | 0.389 | -0.309 | 0.306 | -0.23 | 1.64 | 1.31 | 0.81 | -0.134 | 0.104 | 3.45 | 2.65 | 0.442 | -0.255 | 0.218 | 0.729 | 1.02 | 0.412 | 0.215 | 2.06
